Screening results: PubChem, National Center for Advancing Translational Sciences (NCATS)
DT40 TDP1 CPT: growth inhibition of DT40 Tdp1-/-;hTDP1 cells with camptothecin (screen for TDP1 inhibitors); chicken DT40 Tdp1-/-;hTDP1 cells + 20 nM CPT, ATP luminescence, 48 h; Potency, µM (doses to about 46.2 µM), hits mostly inhibitors; 420,000 compounds, 12% hits; further: nearly all actives have a fitted effect of over 55% in size
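Cell growth measured by CellTiter-Glo luminescence after a minimum 48 h, 37 C compound exposure with 20 nM CPT in Tdp1-knockout DT40 cells stably expressing hTDP1, seeded 400/well; qHTS titration format.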
TDP1 block: blocks human tyrosyl-DNA phosphodiesterase 1; recombinant TDP1, AlphaScreen DNA substrate cleavage; Potency, µM (series often up to 130 µM), most hits filed as inhibitors; 350,000 compounds, 0.28% hits; further: nearly all actives have a fitted effect of over 40% in size
Target sequence (Q9NUW8 whole entry, looked up): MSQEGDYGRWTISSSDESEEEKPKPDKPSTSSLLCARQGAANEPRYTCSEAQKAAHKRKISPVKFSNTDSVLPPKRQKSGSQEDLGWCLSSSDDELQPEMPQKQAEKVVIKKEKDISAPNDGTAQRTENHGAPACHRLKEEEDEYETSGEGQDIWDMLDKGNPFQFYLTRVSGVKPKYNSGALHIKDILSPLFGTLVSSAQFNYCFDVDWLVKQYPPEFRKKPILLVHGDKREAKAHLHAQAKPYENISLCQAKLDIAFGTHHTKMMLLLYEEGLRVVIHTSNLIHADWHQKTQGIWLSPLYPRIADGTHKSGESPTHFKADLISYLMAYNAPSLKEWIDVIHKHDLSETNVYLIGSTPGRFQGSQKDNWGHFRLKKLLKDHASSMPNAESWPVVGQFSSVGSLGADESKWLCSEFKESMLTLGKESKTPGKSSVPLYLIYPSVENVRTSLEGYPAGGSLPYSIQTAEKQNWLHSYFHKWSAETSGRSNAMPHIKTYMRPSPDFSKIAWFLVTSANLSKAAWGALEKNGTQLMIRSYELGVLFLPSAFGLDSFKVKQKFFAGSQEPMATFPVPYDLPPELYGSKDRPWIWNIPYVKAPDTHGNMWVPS
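Tdp1 1 nM final; 15 min RT w/ cpd; substrate 15 nM, 5 min; beads 10 ug/ml, 10 min; AlphaScreen read. Neg ctrl: no enzyme.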
VP16 counter: Gal4-VP16 reporter inhibition counter-screen | Drosophila S2 Gal4-VP16 UAS-luciferase, luminescence, 20 h | Potency, µM (highest dose often 53.6 µM), most hits filed as inhibitors | 310,000 compounds, 3.5% hits;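 further: Gal4-VP16 expression switched on by copper sulfate through the metallothionein promoter; nearly all actives have a fitted effect of over 50% in size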
DT40 TDP1 no CPT: qHTS for Inhibitors of human tyrosyl-DNA phosphodiesterase 1 (TDP1): qHTS in cells in absence of CPT; DT40 Tdp1-/- hTDP1 cells, no CPT, ATP luminescence, 48 h; Potency, µM (highest dose often 46.2 µM), hits mostly inhibitors; 420,000 compounds, 15% hits; AID 686978, 2013; further: nearly all actives have a fitted effect of over 55% in size
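Growth kinetics read by CellTiter-Glo luminescence after ≥48 hr at 37 °C. Cells: DT40 Tdp1-/- stably carrying human TDP1, 400 per well, compound exposure in the absence of CPT (DMSO vehicle).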
RORg inh: inhibitors of mouse ROR gamma transcriptional activity. Potency, µM (series often up to 53.6 µM), most hits filed as inhibitors. Drosophila S2 Gal4-RORgamma UAS-luciferase reporter, 20 h. 310,000 compounds, 5.4% hits. P51450; further: nearly all actives have a fitted effect of over 60% in size
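Luminescence from a UAS-regulated Photinus luciferase reporter in stably transfected Drosophila Schneider cells is measured; decreased signal marks ROR gamma inhibition. Fusion expression is induced by 700 uM copper sulfate for 20 hr.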
Large screens that a line does not name were inactive. The list is not random: actives were taken first. Their share in the collection is about 19%. The call rests on the fitted dose curve; in most records, active means well fitted curve in the direction sought with a large enough effect; inconclusive means small, poorly fitted or top-dose-only effect, or another doubt; inactive means no such curve, though single readings can be large; an effect the other way counts as inactive or inconclusive.

O=C(NCc1cccs1)C1CCCN(S(=O)(=O)c2ccc(Br)s2)C1 (centres undefined)	DT40 TDP1 no CPT inconclusive
Cc1ccc(Cn2nnc3c(=O)[nH]c(C4CCCN(S(=O)(=O)c5ccccc5)C4)nc32)cc1 (centres undefined)	none
CCOC(=O)c1ccc(NC(=O)C(CC)Sc2nnc3c4ccccc4n(C)c3n2)cc1 (centres undefined)	DT40 TDP1 CPT 16µM, DT40 TDP1 no CPT 18µM (no result: VP16 counter, RORg inh)
CCOCCCNC(=O)C1CCN(S(=O)(=O)c2c(C)noc2/C=C\c2ccc(OC)cc2)CC1	none (no result: TDP1 block, VP16 counter, RORg inh)
Cc1cccc(N(CC(=O)NC(C)C)C(=O)c2ccc(N3CCCC3)nc2)c1	none
Nc1ncnc2c1c(I)cn2C1OC(CO)C(O)C1O (centres undefined)	DT40 TDP1 CPT 0.49µM, VP16 counter 4µM, DT40 TDP1 no CPT 0.28µM, RORg inh 5.6µM
Cc1ccc(C)c(N(CC(=O)Nc2ccccc2C(=O)NCc2ccco2)S(=O)(=O)c2ccccc2)c1	DT40 TDP1 CPT inconclusive, DT40 TDP1 no CPT 16µM
CCOC(=O)C1=C(CS(=O)(=O)c2ccc(C)cc2)NC(=O)NC1c1ccc(C(C)C)cc1 (centres undefined)	DT40 TDP1 CPT 18.4µM, DT40 TDP1 no CPT 11.6µM (no result: VP16 counter, RORg inh)
Cc1cccc(C(=O)NC(=S)NNC(=O)COc2ccc(Cl)cc2)c1	DT40 TDP1 CPT inconclusive, VP16 counter inconclusive, DT40 TDP1 no CPT inconclusive, RORg inh 4µM
COc1ccc(Br)cc1/C=N/NC(=O)CNC(=O)c1cccnc1	DT40 TDP1 CPT inconclusive, DT40 TDP1 no CPT inconclusive
CCCCN(CCCC)c1ccc(/C=C2\C=Cc3ccccc32)cc1	none (no result: TDP1 block, VP16 counter, RORg inh)
COc1cc(C(=S)N2CCOCC2)cc(OC)c1OS(=O)(=O)c1ccc(C)cc1	none
O=C(O)CCCCCN1C(=O)CSC1=S	DT40 TDP1 no CPT inconclusive, RORg inh 5µM
CN(CC(=O)Nc1ccc(OC(F)(F)F)cc1)C(=O)c1ccccc1SCC(=O)N1CCCC1	DT40 TDP1 CPT 23µM, DT40 TDP1 no CPT inconclusive (no result: TDP1 block, VP16 counter, RORg inh)
COc1cccc(-c2cc(C(=O)NCC3CCCO3)c3ccccc3n2)c1 (centres undefined)	DT40 TDP1 no CPT 18µM
CNC(=O)COc1ccc(NC(=O)CCn2nc(-c3ccc(C)cc3)c3ccccc3c2=O)cc1	DT40 TDP1 CPT inconclusive, DT40 TDP1 no CPT 20.6µM (no result: VP16 counter, RORg inh)
COc1nc2ccccc2cc1-c1noc(-c2cccnc2)n1	none (no result: DT40 TDP1 CPT, DT40 TDP1 no CPT)
Cc1[nH]n(-c2ccccc2)c(=O)c1/C=C1/C=c2ccccc2=N1	DT40 TDP1 CPT inconclusive, VP16 counter inconclusive, DT40 TDP1 no CPT 21µM
O=C(Cc1cccs1)N/N=C\c1ccc([N+](=O)[O-])s1	DT40 TDP1 CPT 8.2µM, VP16 counter inconclusive, DT40 TDP1 no CPT 20.6µM, RORg inh inconclusive
CN1/C(=C\C=Nc2cc(S(=O)(=O)N3CCOCC3)ccc2N2CCOCC2)C(C)(C)c2ccccc21	DT40 TDP1 CPT inconclusive, DT40 TDP1 no CPT 21µM, RORg inh inconclusive
CCN1C(=O)[C@H]2[C@@H](c3ccc(-c4ccc(OC)cc4)c(OC)c3)N[C@@](CC(C)C)(C(=O)OC)[C@H]2C1=O	DT40 TDP1 CPT inconclusive, DT40 TDP1 no CPT inconclusive (no result: VP16 counter, RORg inh)
Cc1cccc(C(=O)NC(=S)NCc2cccnc2)c1	VP16 counter inconclusive, RORg inh 16µM
Cc1ccc(Cn2c(=O)n(CCc3ccc(Cl)cc3)c(=O)c3ccccc32)cc1	none (no result: VP16 counter, RORg inh)
Cc1ccc(C(=O)CC2(O)C(=O)N(CCc3ccccc3)c3ccc(Br)cc32)o1 (centres undefined)	DT40 TDP1 CPT inconclusive, DT40 TDP1 no CPT 16µM
CSCCC(NS(=O)(=O)c1ccc2ccccc2c1)C(=O)OCC(=O)c1ccc(C(C)C)cc1 (centres undefined)	DT40 TDP1 CPT 23.1µM, DT40 TDP1 no CPT 16.4µM
CN1C(=O)C(C)(C)c2cc(S(=O)(=O)NCc3ccc(C(=O)Nc4ccc(Cl)cc4)cc3)ccc21	DT40 TDP1 CPT 18.4µM, DT40 TDP1 no CPT 13µM (no result: VP16 counter, RORg inh)
COc1ccc(NC(=O)Cn2cnc3c(cnn3-c3ccc(C)c(C)c3)c2=O)c(OC)c1	none
COc1cc(NC(=O)Cn2nc(C(F)(F)F)c3c2CCCC3)c(OC)cc1Cl	DT40 TDP1 CPT 21µM, DT40 TDP1 no CPT 16µM (no result: VP16 counter, RORg inh)
CCn1c(SCC(=O)Nc2ccc3c(c2)c2ccccc2n3CC)nnc1-c1ccco1	none
Cc1cccc(N(C(=O)c2snc(C(N)=O)c2N)C(C(=O)NC2CCCC2)c2ccc(C)o2)c1 (centres undefined)	DT40 TDP1 CPT 18µM, DT40 TDP1 no CPT 15µM
O=C1c2ccccc2NC(c2cccc(O)c2)N1O (centres undefined)	none (no result: TDP1 block)
COc1ccc(N2CCN(Cc3nc4c(c(=O)n(C)c(=O)n4C)n3C(C)C)CC2)cc1	DT40 TDP1 CPT 1µM, DT40 TDP1 no CPT 0.65µM (no result: VP16 counter, RORg inh)
COc1cc(C(=O)NC(C)CCc2ccccc2)cc(OC)c1OC (centres undefined)	none (no result: TDP1 block)
CCN(CC)C(=O)C1=C(C)Nc2ncnn2C1c1cccnc1 (centres undefined)	none
CC(c1ccccc1)N1C(=O)OC(C)(C)C1(C)O (centres undefined)	none (no result: VP16 counter, RORg inh)
O=C(CSc1nc(-c2ccccc2)cs1)Nc1nccs1	DT40 TDP1 CPT inconclusive, DT40 TDP1 no CPT 16µM, RORg inh inconclusive
O=C(COc1ncnc2ccccc12)NCc1ccco1	none
COc1cc2c(cc1OC)C(COc1ccc(C(C)C)cc1)N(C(=O)c1ccc(S(=O)(=O)N3CCCC3)cc1)CC2 (centres undefined)	DT40 TDP1 CPT inconclusive, DT40 TDP1 no CPT 21µM (no result: VP16 counter, RORg inh)
COc1ccc(CC(N)c2csc(NC(=O)c3cc(C(C)(C)C)oc3C)n2)cc1 (centres undefined)	DT40 TDP1 CPT 23µM, DT40 TDP1 no CPT inconclusive (no result: TDP1 block, VP16 counter, RORg inh)
COc1ccc(-n2ncc(C(=O)NCc3cccs3)c2C2CCN(C(=O)OC(C)(C)C)CC2)cc1	DT40 TDP1 CPT inconclusive, DT40 TDP1 no CPT inconclusive (no result: VP16 counter, RORg inh)
O=C(Cn1c(=O)sc2ccccc21)NCc1ccccn1	none
CCS(=O)(=O)c1nc(S(=O)(=O)c2ccc(C)cc2)c(NCCCn2ccnc2)s1	none
CC(C)C(N)c1csc(Nc2ccc(C(=O)NCCCO)cn2)n1 (centres undefined)	none (no result: TDP1 block, VP16 counter, RORg inh)
CCOc1cc(-c2nnc(SCC(=O)NCc3ccccc3)nc2-c2ccc(OC)c(OCC)c2)ccc1OC	DT40 TDP1 CPT 5.8µM, DT40 TDP1 no CPT 3.3µM (no result: VP16 counter, RORg inh)
NC(=O)CC(NC(=O)c1ccccc1)c1ccc(NC2CCC2)c([N+](=O)[O-])c1 (centres undefined)	DT40 TDP1 CPT inconclusive, DT40 TDP1 no CPT inconclusive
CC1(C)CC[C@]2(C)CC[C@@]3(C)C(=CCC4[C@@]5(C)CCC(O)C(C)(C)C5CC[C@@]43C)C2C1 (some centres undefined)	none
COc1cccc(N2CCN(C(=O)c3ccc(CS(=O)Cc4ccc(C)cc4)o3)CC2)c1 (centres undefined)	DT40 TDP1 CPT inconclusive, DT40 TDP1 no CPT inconclusive
COc1ccc(S(=O)(=O)Cc2ccc(C(=O)NCCc3cc(OC)ccc3OC)o2)cc1	DT40 TDP1 CPT inconclusive, DT40 TDP1 no CPT inconclusive
